A short description of assay [1]: selective activators of receptor GPR55 – imaging, U2OS cells, beta-arrestin-GFP redistribution, primary screen (AID 1961).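 Also: U2OS osteosarcoma cells stably expressing GPR55 and beta-arrestin-GFP.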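 As to activation: plate controls were DMSO negative control for no effect and LPI positive control for full effect.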 Conditions: measured here: cytotoxicity, cells analyzed, at 10 µM.
In assay [2] the target is G-protein coupled receptor 55 (Homo sapiens) (UniProt Q9Y2T6). Described as above. Conditions: at 10 µM, stronger effect = higher value.

The structures appear in SMILES notation. The campaign covered roughly 290,000 compounds. About 140 (0.048%) were called active. The sample holds actives, similar compounds and a random draw of the others, so the mix is not that of the screen.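 The calls were made as follows: active = activation above 40% with more than 50 cells counted in the well; inconclusive = wells holding fewer than 50 cells, flagged as toxic or sparse; inactive = the rest.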

Sequence of G-protein coupled receptor 55 (Homo sapiens) (Q9Y2T6 whole entry, looked up): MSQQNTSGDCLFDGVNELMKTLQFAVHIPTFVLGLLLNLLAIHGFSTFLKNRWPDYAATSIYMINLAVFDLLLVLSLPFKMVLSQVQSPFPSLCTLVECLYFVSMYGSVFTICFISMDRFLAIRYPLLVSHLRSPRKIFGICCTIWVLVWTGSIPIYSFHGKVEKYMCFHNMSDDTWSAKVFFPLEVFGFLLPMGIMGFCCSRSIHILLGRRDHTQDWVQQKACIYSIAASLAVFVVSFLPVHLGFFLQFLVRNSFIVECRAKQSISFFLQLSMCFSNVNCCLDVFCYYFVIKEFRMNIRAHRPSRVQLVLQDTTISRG

Turning to `COc1ccc(Cl)cc1NC(=O)CSc1nnc(COc2ccccc2)n1C`, the cell count in assay [1] was 350 cells. Further, the activation in assay [2] was 0.2% (inactive).
The corresponding values for `O=C(CNC(=O)c1ccc(N2C(=O)c3ccccc3C2=O)cc1)OCC(=O)c1cccc2ccccc12` are 341 cells and 0% (inactive).
For `CC(C)(C)NC(=O)COC(=O)c1cc(Br)ccc1Cl` the same measures were 284 cells and -0.3% (inactive).
For `CCOc1ccccc1C(=O)Oc1ccc2ccc(=O)oc2c1` the same measures were 397 cells and 0.9% (inactive).
Molecule `COc1ccc(C2CC(c3ccc(F)cc3)=NN2c2ccccc2)cc1OC` (stereo not given) had a cell count in assay [1] of 391 cells. Besides, in assay [2], the activation was -0.1% (inactive).
`Cc1ccc(NC(=S)Nc2ccc(S(=O)(=O)Nc3ncccn3)cc2)c(C)c1` yielded a cell count in assay [1] of 327 cells. Moreover, in assay [2], the activation is -0.2% (inactive).
For `O=[N+]([O-])c1ccc(/C=C/C2=NN(c3ccccc3)C(c3ccco3)C2)o1` (stereo not given) the same measures were 231 cells and 21.7% (inactive).
`Cc1nnc(SC(C)C)n(N)c1=O` gave a cell count in assay [1] of 256 cells. Besides, the activation in assay [2] was -1.1% (inactive).
`Cc1cccc2cc3c(N)c(C(=O)N4CCCc5ccccc54)sc3nc12` returned a cell count in assay [1] of 244 cells. Further, the activation in assay [2] is 0.1% (inactive).
In turn, `c1ccc(-c2cn3nc(-c4ccccc4)c(-c4ccccc4)nc3n2)cc1` showed a cell count in assay [1] of 374 cells. The activation in assay [2] is 0.6% (inactive).
With `Cc1cccc(NS(=O)(=O)c2cc([N+](=O)[O-])ccc2C)n1`, in assay [1], the cell count amounted to 419 cells. In assay [2], the activation was -0.1% (inactive).
Molecule `COc1ccc(Nc2nc(Cl)c(C=O)s2)cc1` returned a cell count in assay [1] of 273 cells. Besides, the activation in assay [2] is 0.2% (inactive).
With `COc1ccc(CN2C(=O)c3cccc4cccc(c34)C2=O)cc1`, in assay [1], the cell count came out at 353 cells. In addition, the activation in assay [2] is -0.1% (inactive).
Molecule `CCCN1C(=O)/C(=C2/C=Cc3ccccc3N2CC)SC1=S` yielded a cell count in assay [1] of 237 cells. For the same molecule, the activation in assay [2] is -0.4% (inactive).
The molecule `COc1ccc(Nc2ncc3c(n2)CC(c2ccccc2)CC3=O)cc1` (stereo not given) came in with a cell count in assay [1] of 306 cells. For the same molecule, in assay [2], the activation was -0.1% (inactive).
For `CCCCSc1nnc2n(CCc3ccccc3)c(=O)c3c4c(sc3n12)COC(C)(C)C4` the same measures were 332 cells and 58% (active).
Take `CCOc1ccc(C=NCC(O)c2ccccc2)cc1` (stereo not given): the cell count in assay [1] turned out to be 365 cells. The activation in assay [2] is -0.1% (inactive).
In assay [1], `CSc1cccc(N/C(=N/S(=O)(=O)c2ccccc2)NN)c1` yielded a cell count of 310 cells. In assay [2], the activation was 0.6% (inactive).
The molecule `CCn1nc(C)c(CN2CCC(C(=O)Nc3cccc(-c4cccc(Cl)c4)c3)CC2)c1C` yielded a cell count in assay [1] of 372 cells. Besides, in assay [2], the activation is 0% (inactive).
For the molecule `CCCOCC(O)COc1ccccc1C(=O)N1CCOCC1` (stereo not given), the cell count in assay [1] was found to be 317 cells. Besides, the activation in assay [2] was -0.2% (inactive).
Molecule `CCOC(=O)c1c(CN2CCN(CCO)CC2)n(-c2ccccc2)c2cc(Br)c(O)cc12` showed a cell count in assay [1] of 355 cells. Moreover, the activation in assay [2] is 0.3% (inactive).
With `O=[N+]([O-])c1ccc(N/N=C/c2sc(N3CCOCC3)nc2-c2ccccc2)c(S(=O)(=O)Nc2ccc(Cl)cc2)c1`, the cell count in assay [1] is 392 cells. Further, the activation in assay [2] is 18% (inactive).
The molecule `CC1(C)CC(NC(=O)c2c(N)no[n+]2[O-])CC(C)(C)N1` returned a cell count in assay [1] of 241 cells. For the same molecule, the activation in assay [2] was -0.3% (inactive).
Consider `CCOc1ccc2nc(SCC(=O)N3c4ccccc4Sc4ccccc43)sc2c1`, for which the cell count in assay [1] was determined as 319 cells. The activation in assay [2] was 16.7% (inactive).
In assay [1], `c1ccc(-c2cnn3nnnc3n2)cc1` returned a cell count of 327 cells. In addition, the activation in assay [2] is 0.2% (inactive).
In the case of `CCN(CC)C(=O)CSc1nnc(-c2ccccc2)n1-c1ccccc1`, the cell count in assay [1] was 281 cells. Besides, in assay [2], the activation was 0.2% (inactive).
In assay [1], `CCN1CCCC1CNCc1cc(OC)c(OC)c(OC)c1` (stereo not given) yielded a cell count of 313 cells. Besides, the activation in assay [2] was -0.1% (inactive).
For `Cc1nc(Cl)sc1C(=O)Nc1cc(F)cc(F)c1`, in assay [1], the cell count worked out at 356 cells. For the same molecule, in assay [2], the activation is -0.2% (inactive).
`CCCN1C(=O)/C(=C/c2c(NCCCOCC)nc3c(C)cccn3c2=O)SC1=S` gave a cell count in assay [1] of 462 cells. Further, the activation in assay [2] was 5.7% (inactive).
Molecule `CCOC(=O)CCS(=O)(=O)c1nc(-c2ccccc2)cc(C(F)(F)F)n1` registered a cell count in assay [1] of 310 cells. The activation in assay [2] is 14.3% (inactive).
For the molecule `CCC1Sc2ccc(S(=O)(=O)CCC(=O)Nc3cc(C)ccn3)cc2NC1=O` (stereo not given), the cell count in assay [1] was found to be 341 cells. For the same molecule, the activation in assay [2] is -0.1% (inactive).
For the molecule `Cc1cccc(CC(=O)N2CCOCC2)c1`, the cell count in assay [1] amounted to 411 cells. In assay [2], the activation is 1.4% (inactive).
For `COc1ccc(OC)c(C2=Nn3c(nnc3-c3cccc(OC(C)C)c3)SC2)c1`, in assay [1], the cell count came to 301 cells. Also, the activation in assay [2] was -0.2% (inactive).
`C=CCSc1nnc2n(CCc3ccccc3)c(=O)c3c4c(sc3n12)COC(C)(C)C4` came in with a cell count in assay [1] of 369 cells. Moreover, in assay [2], the activation was -0.1% (inactive).
The corresponding values for `Cc1cc(=O)[nH]c(SCC(=O)N2CCCCCC2)n1` are 340 cells and 0% (inactive).
In assay [1], `CCOc1ncccc1C(=O)Nc1ccc(-c2ccc3nnc(C)n3n2)cc1` returned a cell count of 265 cells. Moreover, the activation in assay [2] is -0.2% (inactive).
Molecule `CCOCCCNc1nc2c(C)cccn2c(=O)c1/C=C1\SC(=S)N(CC(C)C)C1=O` returned a cell count in assay [1] of 348 cells. The activation in assay [2] is 1% (inactive).
As to `Cc1ccc(C)c(CN2C(=O)c3ccccc3S(=O)(=O)c3ccc(C(=O)N4CCN(C)CC4)cc32)c1`, in assay [1], the cell count turned out to be 338 cells. In assay [2], the activation was -0.2% (inactive).
As to `c1ccc(-c2noc(CN3CCOCC3)n2)cc1`, the cell count in assay [1] stood at 407 cells. Moreover, in assay [2], the activation was 0.2% (inactive).
Take `Cc1ccc(S(=O)(=O)NC2=C(N3CCN(c4ccccc4F)CC3)C(=O)c3ccccc3C2=O)cc1`: the cell count in assay [1] was 421 cells. In addition, the activation in assay [2] was -0.1% (inactive).

For the origin of these results see PubChem BioAssay AID1961 (Sanford-Burnham Center for Chemical Genomics, 2009).
